Reference: PubChem BioAssay (NCATS)
Records with an inconclusive call do not appear. Activity calls are given as the source filed them. Unless noted, the call rests on the fitted dose curve; in most records, active means well fitted curve in the direction sought with a large enough effect; inconclusive means small, poorly fitted or top-dose-only effect, or another doubt; inactive means no such curve, though single readings can be large; an effect the other way counts as inactive or inconclusive.

How the values were obtained:
[1] = NFAT Signaling Pathway (AID 444; active means well fitted curve in either direction with a large enough effect, not every such curve was filed as active;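 further: carbachol stimulus at about its EC50 of 1 µM final; on the % scale 0 is the no-effect control and ±100 the full control effect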); settings: Jurkat NFAT-bla M1, carbachol, beta-lactamase ratio, 5 h; at 17.2 µM (top of the series) unless noted
Summary of the method: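 Jurkat cells with NFAT-driven β-lactamase reporter and co-expressed M1 receptor, stimulated with carbachol (final 1 uM, ~EC50), compound titration, 5 h at 37 °C. CCF4 loaded 1 h at RT; 460/530 nm ratio gave %activity and AC50.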

[2] = Stat Signaling Pathway (AID 446; active means well fitted curve in either direction with a large enough effect, not every such curve was filed as active;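 further: ME-180 cervical cancer cells given 40 pM IL-6 alongside compound; SIE-controlled beta-lactamase reporter measured as 460/530 nm FRET emission ratio; on the % scale 0 is the no-effect control and ±100 the full control effect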); settings: ME-180 (cervical carcinoma) SIE beta-lactamase reporter, IL-6 stimulated, 5 h; at 17.2 µM (top of the series) unless noted
Summary of the method: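 FRET read-out (405 nm excitation, 460/530 nm emission) of a beta-lactamase reporter under a STAT-inducible element in ME-180 cervical carcinoma cells. Cells with compound receive 40 pM IL-6 for 5 h. Values are normalised to AC90 stimulation and AC90 JAK-inhibitor controls.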

[3] = molecular target: Glucocorticoid receptor (Homo sapiens) (UniProt P04150); experiment: GR-GFP Redistribution (AID 450;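 active means compounds whose dose series gives a full or clear partial fitted curve of increased nuclear translocation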; further: potency means the concentration at half of the fitted maximal effect)
[4] = molecular target: Glucocorticoid receptor (Homo sapiens) (UniProt P04150); experiment: GR-EFC Redistribution (AID 451; calls by dose curve; further: potency means the concentration at half of the fitted maximal effect); settings: CHO-K1 GR-EFC translocation, beta-gal luminescence, 2 h
Summary of the method: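 CHO-K1 cells expressing nuclear EA and GR-ED fragments of b-gal; compounds titrated up to 46 uM final, 2 h at 37 C. GR nuclear translocation read as complemented b-gal luminescence after 1 h RT detection.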

[5] = molecular target: Mitogen-activated protein kinase 10 (Mus musculus) (UniProt Q61831); experiment: JNK3 AlphaScreen Assay (AID 530; active means well fitted curve in either direction with a large enough effect, not every such curve was filed as active;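 further: kinase came from lysate of stimulated human HepG2 cells; signal reports phosphorylation of biotinylated GST-cJun 1-79 at Ser73 with 10 µM ATP; on the % scale 0 is the no-effect control and ±100 the full control effect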)
Summary of the method: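 HepG2 lysate (IL-1b/TNFa pre-activated) + biotin-GST-cJun 1-79 + anti-pSer73 cJun; cpd titration, 15 min RT; ATP 10 uM start; Tris pH 7.6, MgCl2, DTT, vanadate; beads in EDTA buffer; AlphaScreen.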

[6] = molecular target: 3',5'-cyclic-AMP phosphodiesterase 4B (Homo sapiens) (UniProt Q07343); experiment: qHTS Assay for Inhibitors of PDE-IV (AID 607; active means well fitted activation curve with a large enough effect in the main read-out, with a control signal flat, not every such curve was filed as active; further: % of control where 0% means no effect)
Summary of the method: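 Cell-based read-out of cAMP via a modified cyclic nucleotide-gated channel and membrane potential dye (535/590 nm) in HEK293 cells expressing PDE4 endogenously. Compounds tested up to 22.9 uM final; 100 uM RO 20-1724 reference.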

[7] = molecular target: ATP-dependent 6-phosphofructokinase (Trypanosoma brucei brucei) (UniProt O15648); experiment: qHTS Assay to Find Inhibitors of T. brucei phosphofructokinase: hit validation (AID 492961);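 further: luminescence reports ADP formed as PFK phosphorylates fructose-6-phosphate with ATP; on the % scale 0 is the no-effect control and ±100 the full control effect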
Summary of the method: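 Compounds titrated; %activity normalized to 0x and 1x enzyme controls, curve-fitted. Readout: ADP-Glo luminescence after 45 min room-temperature reaction of 1.25 nM PFK, 0.1 mM ATP, 0.5 mM F6P, pH 8.0.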

[8] = molecular target: Luciferin 4-monooxygenase (Photinus pyralis) (UniProt P08659); experiment: Biochemical firefly luciferase enzyme assay for NPC (AID 624030);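 further: purified P. pyralis luciferase at 10 nM with luciferin and ATP substrate; 0% = DMSO and -100% = full luciferase inhibition by PTC124 control; nearly all actives have a fitted effect of over 70% in size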
Summary of the method: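 Purified P. pyralis luciferase at 10 nM in 50 mM Tris Acetate (final), luminescence read within 5 minutes of enzyme addition to compounds. Activity normalised to PTC124 versus DMSO; concentration-response curves classed by r2, magnitude and activity.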

[9] = S16 Schwann cell PMP22 intronic element firefly luciferase assay (AID 624032);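 further: plate controls were DMSO for no effect and PTC124 positive control mean for full effect; nearly all actives have a fitted effect of over 30% in size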
Summary of the method: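 Rat S16 Schwann cells stably carrying firefly luciferase driven by a PMP22 intronic element, in 10% FBS, treated 24 h at 37 C. ONE-Glo luminescence normalized to PTC124 control and DMSO (0%); curves classed by r2, magnitude and activity.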

[10] = qHTS profiling for inhibitors of Plasmodium falciparum proliferation (AID 504749);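 further: 0% = DMSO vehicle and full inhibition = artemisinin control; nearly all actives have a fitted effect of over 60% in size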; settings: P. falciparum in erythrocytes, SYBR Green DNA, 72 h, at 12.8 µM (top of the series)
Summary of the method: (§1)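 SYBR Green fluorescence (ex 485 nm, em 535 nm) reports parasite DNA after 72 h compound exposure of infected red cells at 0.3% parasitemia, 2.5% hematocrit; signal normalized to 0.29 uM artemisinin and vehicle wells.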

3D7 = experiment: as above; settings: P. falciparum in erythrocytes, SYBR Green DNA, 72 h; series mostly up to 28.7 µM
Summary of the method: as §1

7G8 = experiment: as above; settings: P. falciparum in erythrocytes, SYBR Green DNA, 72 h; series mostly up to 28.7 µM
Summary of the method: as §1

AA1029 = experiment: as above; settings: P. falciparum in erythrocytes, SYBR Green DNA, 72 h; series mostly up to 28.7 µM
Summary of the method: as §1

AS120 = experiment: as above; settings: P. falciparum in erythrocytes, SYBR Green DNA, 72 h; series mostly up to 28.7 µM
Summary of the method: as §1

ATS189 = experiment: as above; settings: P. falciparum in erythrocytes, SYBR Green DNA, 72 h; series mostly up to 28.7 µM
Summary of the method: as §1

ATS95 = experiment: as above; settings: P. falciparum in erythrocytes, SYBR Green DNA, 72 h; series mostly up to 28.7 µM
Summary of the method: as §1

C2A = experiment: as above; settings: P. falciparum in erythrocytes, SYBR Green DNA, 72 h; series mostly up to 28.7 µM
Summary of the method: as §1

CP185 = experiment: as above; settings: P. falciparum in erythrocytes, SYBR Green DNA, 72 h; series mostly up to 28.7 µM
Summary of the method: as §1

CP191 = experiment: as above; settings: P. falciparum in erythrocytes, SYBR Green DNA, 72 h; series mostly up to 28.7 µM
Summary of the method: as §1

CP192 = experiment: as above; settings: P. falciparum in erythrocytes, SYBR Green DNA, 72 h; series mostly up to 28.7 µM
Summary of the method: as §1

CP194 = experiment: as above; settings: P. falciparum in erythrocytes, SYBR Green DNA, 72 h; series mostly up to 28.7 µM
Summary of the method: as §1

CP201 = experiment: as above; settings: P. falciparum in erythrocytes, SYBR Green DNA, 72 h; series mostly up to 28.7 µM
Summary of the method: as §1

CP203 = experiment: as above; settings: P. falciparum in erythrocytes, SYBR Green DNA, 72 h; series mostly up to 28.7 µM
Summary of the method: as §1

CP211 = experiment: as above; settings: P. falciparum in erythrocytes, SYBR Green DNA, 72 h; series mostly up to 28.7 µM
Summary of the method: as §1

CP215 = experiment: as above; settings: P. falciparum in erythrocytes, SYBR Green DNA, 72 h; series mostly up to 28.7 µM
Summary of the method: as §1

CP217 = experiment: as above; settings: P. falciparum in erythrocytes, SYBR Green DNA, 72 h; series mostly up to 28.7 µM
Summary of the method: as §1

CP237 = experiment: as above; settings: P. falciparum in erythrocytes, SYBR Green DNA, 72 h; series mostly up to 28.7 µM
Summary of the method: as §1

CP238 = experiment: as above; settings: P. falciparum in erythrocytes, SYBR Green DNA, 72 h; series mostly up to 28.7 µM
Summary of the method: as §1

CP247 = experiment: as above; settings: P. falciparum in erythrocytes, SYBR Green DNA, 72 h; series mostly up to 28.7 µM
Summary of the method: as §1

CP250 = experiment: as above; settings: P. falciparum in erythrocytes, SYBR Green DNA, 72 h; series mostly up to 28.7 µM
Summary of the method: as §1

CP252 = experiment: as above; settings: P. falciparum in erythrocytes, SYBR Green DNA, 72 h; series mostly up to 28.7 µM
Summary of the method: as §1

CP256 = experiment: as above; settings: P. falciparum in erythrocytes, SYBR Green DNA, 72 h; series mostly up to 28.7 µM
Summary of the method: as §1

CP260 = experiment: as above; settings: P. falciparum in erythrocytes, SYBR Green DNA, 72 h; series mostly up to 28.7 µM
Summary of the method: as §1

Sequence of Glucocorticoid receptor (Homo sapiens) (P04150 whole entry, looked up, the tested form may be a part): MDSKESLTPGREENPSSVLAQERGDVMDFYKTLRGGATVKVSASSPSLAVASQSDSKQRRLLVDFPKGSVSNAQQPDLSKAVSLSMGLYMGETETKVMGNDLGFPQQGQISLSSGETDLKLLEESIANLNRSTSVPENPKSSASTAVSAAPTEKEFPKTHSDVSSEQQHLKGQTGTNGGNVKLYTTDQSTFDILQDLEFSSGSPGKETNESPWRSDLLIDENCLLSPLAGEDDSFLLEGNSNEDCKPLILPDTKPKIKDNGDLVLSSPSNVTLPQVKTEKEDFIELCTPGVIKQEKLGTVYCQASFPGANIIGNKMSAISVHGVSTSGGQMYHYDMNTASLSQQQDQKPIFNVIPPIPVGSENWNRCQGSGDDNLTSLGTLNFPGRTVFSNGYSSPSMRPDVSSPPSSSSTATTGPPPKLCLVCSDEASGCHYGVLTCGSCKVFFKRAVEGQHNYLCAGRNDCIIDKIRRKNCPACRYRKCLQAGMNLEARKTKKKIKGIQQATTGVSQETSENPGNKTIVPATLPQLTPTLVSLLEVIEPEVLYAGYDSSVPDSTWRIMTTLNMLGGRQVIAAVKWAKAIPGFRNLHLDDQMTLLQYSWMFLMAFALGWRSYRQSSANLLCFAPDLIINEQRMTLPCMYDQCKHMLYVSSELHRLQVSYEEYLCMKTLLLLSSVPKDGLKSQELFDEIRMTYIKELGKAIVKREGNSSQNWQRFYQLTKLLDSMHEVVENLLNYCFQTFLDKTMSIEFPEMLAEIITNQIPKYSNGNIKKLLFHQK
Sequence of Luciferin 4-monooxygenase (Photinus pyralis) (P08659 whole entry, looked up): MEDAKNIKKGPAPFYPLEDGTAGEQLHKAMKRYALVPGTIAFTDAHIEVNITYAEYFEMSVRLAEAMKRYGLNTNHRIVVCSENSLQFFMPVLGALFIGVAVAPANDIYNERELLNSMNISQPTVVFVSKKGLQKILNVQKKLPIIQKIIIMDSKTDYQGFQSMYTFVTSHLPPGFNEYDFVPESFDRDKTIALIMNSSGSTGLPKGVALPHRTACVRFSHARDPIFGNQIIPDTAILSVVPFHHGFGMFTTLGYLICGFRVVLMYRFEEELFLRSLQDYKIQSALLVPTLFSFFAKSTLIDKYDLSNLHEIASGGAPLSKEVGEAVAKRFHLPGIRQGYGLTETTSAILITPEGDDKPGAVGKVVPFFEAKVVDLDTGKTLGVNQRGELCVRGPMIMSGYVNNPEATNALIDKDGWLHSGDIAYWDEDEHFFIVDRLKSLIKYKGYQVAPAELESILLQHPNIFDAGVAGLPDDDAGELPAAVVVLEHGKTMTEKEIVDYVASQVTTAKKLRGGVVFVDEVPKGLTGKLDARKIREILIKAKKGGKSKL
Sequence of 3',5'-cyclic-AMP phosphodiesterase 4B (Homo sapiens) (Q07343 whole entry, looked up): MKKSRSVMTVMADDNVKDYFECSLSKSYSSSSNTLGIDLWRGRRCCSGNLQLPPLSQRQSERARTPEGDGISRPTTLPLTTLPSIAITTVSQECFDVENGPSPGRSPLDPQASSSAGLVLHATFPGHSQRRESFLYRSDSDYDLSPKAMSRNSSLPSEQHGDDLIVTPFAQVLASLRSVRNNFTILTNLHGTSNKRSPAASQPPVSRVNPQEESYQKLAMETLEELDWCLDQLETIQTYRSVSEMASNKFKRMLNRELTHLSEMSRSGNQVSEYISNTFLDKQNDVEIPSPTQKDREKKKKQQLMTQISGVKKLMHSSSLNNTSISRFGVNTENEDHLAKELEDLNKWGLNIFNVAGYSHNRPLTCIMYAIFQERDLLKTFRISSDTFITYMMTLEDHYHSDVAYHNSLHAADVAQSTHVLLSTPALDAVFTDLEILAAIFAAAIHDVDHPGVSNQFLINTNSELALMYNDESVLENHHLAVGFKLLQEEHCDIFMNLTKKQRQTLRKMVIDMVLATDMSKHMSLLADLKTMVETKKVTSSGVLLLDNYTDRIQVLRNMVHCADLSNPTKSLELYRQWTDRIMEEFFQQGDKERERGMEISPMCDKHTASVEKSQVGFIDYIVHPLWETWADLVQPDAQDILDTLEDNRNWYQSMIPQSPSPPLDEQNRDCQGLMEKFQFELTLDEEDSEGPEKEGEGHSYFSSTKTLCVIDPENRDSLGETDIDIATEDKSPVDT
Sequence of ATP-dependent 6-phosphofructokinase (Trypanosoma brucei brucei) (O15648 whole entry, looked up): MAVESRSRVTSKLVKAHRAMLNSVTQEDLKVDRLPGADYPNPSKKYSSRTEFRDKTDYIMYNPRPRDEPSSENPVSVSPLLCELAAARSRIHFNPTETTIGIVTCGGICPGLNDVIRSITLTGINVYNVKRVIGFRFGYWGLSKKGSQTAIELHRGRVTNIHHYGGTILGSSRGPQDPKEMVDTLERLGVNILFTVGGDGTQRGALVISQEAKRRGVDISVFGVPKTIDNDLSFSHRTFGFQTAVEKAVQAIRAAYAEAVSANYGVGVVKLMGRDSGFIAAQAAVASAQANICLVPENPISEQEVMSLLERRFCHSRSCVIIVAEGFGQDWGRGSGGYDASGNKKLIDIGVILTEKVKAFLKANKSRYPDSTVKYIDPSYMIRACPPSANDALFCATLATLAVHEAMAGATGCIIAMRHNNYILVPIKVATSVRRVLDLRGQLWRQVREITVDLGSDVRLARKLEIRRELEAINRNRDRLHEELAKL

C[C@H](O)[C@@H]1C(=O)N2C(C(=O)O)=C(SCCN=CN)C[C@@H]12
inactive: activity change, negative = inhibition [1] -9.39% | activity, negative = inhibition [2] -2.21% | Potency [3] > 20.6 µM | Potency [4] > 20.6 µM | Potency [5] | Potency [6] | Potency [7] | Potency [8] | Potency [9] | activity, negative = inhibition ([10]; parasite line A) 7.64% | activity, negative = inhibition ([10]; parasite line B) 5.5% | Potency (3D7) | Potency (7G8) | Potency (AA1029) | Potency (AS120) | Potency (ATS189) | Potency (ATS95) | Potency (C2A) | Potency (CP185) | Potency (CP191) | Potency (CP192) | Potency (CP194) | Potency (CP201) | Potency (CP203) | Potency (CP211) | Potency (CP215) | Potency (CP217) | Potency (CP237) | Potency (CP238) | Potency (CP247) | Potency (CP250) | Potency (CP252) | Potency (CP256) | Potency (CP260)
